# Experimental data from PubChem BioAssay (NCATS).
# Records with an inconclusive call do not appear. A number with no mark means an inactive call. The source made the active and inactive calls. Calls follow the shape of the dose curve; as a rule, active = well fitted inhibition curve with a large enough effect; inconclusive = small, poorly fitted or top-dose-only effect; inactive = no such curve, though single readings can be large or run the other way.
# Molecular target: Thioredoxin reductase 1, cytoplasmic (Rattus norvegicus) (UniProt O89049)
# Assay: qHTS Assay for Inhibitors of Mammalian Selenoprotein Thioredoxin Reductase 1 (TrxR1) (AID 488773); also: nearly all actives have a fitted effect of over 40% in size
# Conditions: purified TrxR1 enzyme activity; Potency: inhibition; series mostly up to 57.1 µM; activity change, negative = inhibition: at the top concentration
# From the text: The selenoprotein thioredoxin reductase (TrxR; EC 1.8.1.9) is a FAD containing homodimeric pyridine nucleotide-disulfide oxidoreductase with many cellular roles. Together with NADPH and its prime substrate thioredoxin (Trx), the enzyme forms the core of the Trx system. The mammalian Trx system exerts a wide spectrum of functions including redox regulation, antioxidant defense, regulation of transcription factors as well as support of cell growth and replication. Many of these functions involve the reduction of Trx, which may subsequently reduce a number of different substrates including ribonucleotide reductase, peroxiredoxins or NFkB. Mammalian TrxR itself also has a broad substrate specificity, reducing both protein and non-protein substrates, including low molecular weight compounds such as dehydroascorbate, lipoic acid, ubiquinone, and juglone. In addition, several drugs in clinical use for anticancer treatment are indeed known to target TrxR1.
# This BioAssay is a validation of an NADPH fluorescence-based, dual-purpose qHTS rTrxR1 assay designed to find potential inhibitors and substrates of rTrxR1. For this particular BioAssay, actives are potential inhibitors. See related BioAssay for substrate data deposition.
# Assay protocol: 2 uL of reagents (buffer in column 4 as negative control and 90 nM rTrxR1 in columns 1-3 and 5-48) were dispensed into Greiner black solid-bottom 1,536-well assay plates, followed by 1 uL of NADPH (400 uM final concentration) to each well. The plates were centrifuged at 1000 rpm for 15 seconds and subsequently incubated for 5 min at room temperature (~22 deg C) to allow for rTrxR1 reduction. Compounds (23 nL) were then transferred via Kalypsys pin tool equipped with 1536-pin array (10 nL slotted pins, V&P Scientific, San Diego, CA). In addition, a duplicate 2-fold serial dilution of the control compounds auranofin, a known gold-based TrxR1 inhibitor, and juglone (5-hydroxy-1,4-naphthoquinone), a natural TrxR1 substrate, were pin-transferred to columns 2 and 3, respectively. After incubation for 15 min at room temperature (~22 deg C), 1 uL of selenite (400 uM final concentration) were dispensed to each well. The plate was immediately transferred to a ViewLux high-throughput CCD imager (PerkinElmer), wherein kinetic measurements of NADPH fluorescence (Ex 340 nm, Em 450 nm) were acquired (8 minute kinetic read, see Table 1). Read 1 was utilized to assess the capacity of a compound to serve as an rTrxR1 substrate, i.e. a decrease in NADPH fluorescence compared to the no-compound background is an indication of a substrate behavior for that particular compound. For inhibitory activity of a compound, delta values, computed as the difference in fluorescence intensity between the first and last reads of an 8-minute time kinetic window, were used. All reagents were diluted in an assay buffer consisting of 50 mM Tris-HCl, pH 7.5, 2 mM EDTA, and 0.01% Tween-20.
# Throughout the screen, reagent bottle and all liquid lines were made light-tight to minimize reagent degradation. All screening operations were performed on a fully integrated robotic system (Kalypsys, San Diego, CA) containing one RX-130 and two RX-90 anthropomorphic robotic arms (Staubli, Duncan, SC). Library plates were screened starting from the lowest and proceeding to the highest concentration, and a 'double-pinning' step of the highest concentration was required to access higher concentrations of compounds. Vehicle-only plates, with DMSO being pin-transferred to the columns 5-48, were inserted uniformly at the beginning and the end of each library in order to monitor and record any shifts in the background, which can be affected by reagent dispensers or loss in enzyme activity over time. Screening data were corrected, normalized, and concentration-effect relationships were derived by using publicly-available curve fitting algorithms developed in-house (http://ncgc.nih.gov/pub/openhts).
# % is scaled to controls: 0 for no effect and ±100 for the full control effect; potency is read from the fitted curve at half-maximal effect.
# Chain of Thioredoxin reductase 1, cytoplasmic (Rattus norvegicus) (O89049 whole entry, looked up): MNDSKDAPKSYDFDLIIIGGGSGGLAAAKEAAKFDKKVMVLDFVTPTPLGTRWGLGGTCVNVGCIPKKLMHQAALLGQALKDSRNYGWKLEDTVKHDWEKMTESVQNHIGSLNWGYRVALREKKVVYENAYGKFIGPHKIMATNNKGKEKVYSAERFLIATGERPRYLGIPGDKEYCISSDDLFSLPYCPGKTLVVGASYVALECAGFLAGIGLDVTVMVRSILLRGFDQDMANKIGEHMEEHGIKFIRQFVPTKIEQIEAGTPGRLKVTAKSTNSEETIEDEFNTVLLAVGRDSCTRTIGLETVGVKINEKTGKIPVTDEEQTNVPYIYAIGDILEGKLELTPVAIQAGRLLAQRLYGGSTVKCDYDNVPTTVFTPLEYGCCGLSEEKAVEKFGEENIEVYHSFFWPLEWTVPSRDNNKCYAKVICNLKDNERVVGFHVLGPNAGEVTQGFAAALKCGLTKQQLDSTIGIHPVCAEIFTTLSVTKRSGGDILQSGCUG
SMILES,"activity change, negative = inhibition [%]",Potency
CCCn1c(C)c(C(=O)c2ccc3ccccc3c2)c2ccccc21,-4.29,
C[N+](C)(C)CC#CCN1CCCC1=O,11.9,
COc1cc(CC(C)N)c(OC)cc1I (stereo not given),-12.6,
Nc1ccc(CCN2CCN(c3cccc(C(F)(F)F)c3)CC2)cc1,-14.5,
CC(C)NP(=O)(NC(C)C)OP(=O)(NC(C)C)NC(C)C,4.1,
CC(Cc1ccc(OCC(=O)O)cc1)NCC(O)c1cccc(Cl)c1 (stereo not given),-5.29,
C[N+]1(C)C2CCC1CC(OC(=O)c1c[nH]c3ccccc13)C2 (stereo not given),-0.556,
N#CCCN,-8.57,
O=[N+]([O-])/C=C/c1ccc2c(c1)OCO2,,7.52 µM (active)
C[Se]C[C@H](N)C(=O)O,-10.2,
O=c1c2ccccc2[se]n1-c1ccccc1,-1.24,
O=C1C=CC(=O)C=C1,1.22,
NCC(CP(=O)(O)O)c1ccc(Cl)cc1 (stereo not given),-2.53,
CCN1C[C@@]2(COC)C3[C@@H](OC)C4[C@@H]1C3([C@@H]1C[C@]3(O)[C@H](OC(=O)c5ccccc5)[C@@H]1[C@]4(OC(C)=O)[C@@H](O)[C@@H]3OC)[C@H](OC)C[C@H]2O,-1.38,
CCNC(=O)[C@H]1O[C@@H](n2cnc3c(N)ncnc32)[C@H](O)[C@@H]1O,-4.06,
CCCCCCCCCCCCCC(=O)O[C@@H]1[C@@H](C)[C@@]2(O)[C@@H](C=C(CO)C[C@@]3(O)C(=O)C(C)=C[C@@H]23)C2C(C)(C)[C@@]21OC(C)=O (stereo not given in full),19.9,
C[C@H](N)Cc1cccc(C(F)(F)F)c1,-9.84,
NC(=O)c1cc(N2CC2)c([N+](=O)[O-])cc1[N+](=O)[O-],-18.1,
O=C(O)c1cc[c]([Hg][Cl])cc1,,0.299 µM (active)
Cc1sc2ccccc2c1CC1=NCCN1,-6.01,

SMILES,"activity change, negative = inhibition [%]",Potency
c1ccc2c(N3CCNCC3)cccc2c1,-1.68,
COc1ccc(CNC(=O)/C=C/c2ccc3[nH]cc(CCN(C)C)c3c2)cc1,-1.38,
COc1ccc2c(c1)C13CCCCC1C(C2)N(C)CC3 (stereo not given),-7.59,
CNc1ccc2oc(C[C@H]3O[C@@]4(CC[C@H]3C)O[C@H]([C@H](C)C(=O)c3ccc[nH]3)[C@H](C)C[C@H]4C)nc2c1C(=O)O,102,
O=S1(=O)N(CCN2CC=C(c3c[nH]c4cc(F)ccc34)CC2)c2cccc3c2N1CCC3,0.777,
NC(=O)c1ccc(OCC(O)CN2CC=C(c3ccc(F)cc3)CC2)cc1 (stereo not given),1.78,
COc1ccc2c(c1)[C@@]13CCCC[C@H]1[C@@H](C2)NCC3,1.89,
Oc1ccc2c3c1O[C@H]1c4oc5ccccc5c4C[C@@]4(O)C(C2)N(CC2CC2)CCC314 (stereo not given in full),-1.48,
Ic1ccccc1CNC1C2CCN(CC2)C1C(c1ccccc1)c1ccccc1 (stereo not given),-13.1,
OC1CCCCC1N1CCC(c2ccccc2)CC1 (stereo not given),-7.45,
CP(=O)(O)C1=CCNCC1,-0.332,
C=CCN1C[C@@H](C)N([C@H](c2ccc(C(=O)N(CC)CC)cc2)c2cccc(OC)c2)C[C@@H]1C,-7.48,
C=CCN(C1=NCCN1)c1c(Cl)cccc1Cl,-18.7,
NC(C(=O)O)c1cc(=O)[nH]o1 (stereo not given),0.893,
CN1CCc2cccc(Cl)c2CC1,-4.61,
NC(Cc1cc(O)c(O)cc1O)C(=O)O (stereo not given),,10.6 µM (active)
C=CCN1CC[C@]23c4c5ccc(O)c4O[C@@H]2/C(=N/N=C2\CC[C@@]4(O)C6Cc7ccc(O)c8c7[C@@]4(CCN6CC=C)[C@@H]2O8)CC[C@@]3(O)C1C5,,11.9 µM (active)
CC(N)[C@H](O)c1ccc(O)c(O)c1 (stereo not given in full),,11.9 µM (active)
CC(N)Cc1c[nH]c2ccc(O)cc12 (stereo not given),-8.88,
C[N+]1(C)CCc2cc3c(cc2[C@H]1[C@@H]1OC(=O)c2c1ccc1c2OCO1)OCO3,-4.29,
